Measured values from PubChem BioAssay AID1159580 (chemical genetic matrix, 2015).
Where “and” joins values, the source holds several entries; their conditions need not be identical. Identical values can stand only once. Hit rate of the full screen: of about 5,500 compounds, about 2,000 (36%) were called active. Not shown: some 18% with an inconclusive outcome. Rule as the data show it: active = normalized growth mostly below about 0.91 (no sharp cut-off); inconclusive = no clear call, values can overlap the other calls; inactive = mostly above about 0.92. This is one part of the list.

Assay: chemical genetic growth profiling, strain panel (AID 1159580);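 also: tested at 20 µM; growth read once vehicle control cultures reached saturation at 30 °C; 1 = growth at the plate median or of vehicle wells; lower values mean less growth of the strain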
Details: S. cerevisiae deletion strains, growth OD

Measured: normalized growth

CC1(C)C(=O)[C@@H]2C[C@@]3(O)C4=CC(=O)O[C@@H](c5ccoc5)[C@]4(C)CCC3[C@@](C)(C2=O)[C@H]1CC(=O)O (stereo partly specified)
inactive: locus YAL021C, strain ccr4, stronger effect = lower value 0.988 | locus YAL026C, strain drs2, stronger effect = lower value 1.02 | locus YAL030W, strain snc1, stronger effect = lower value 0.997 | locus YBL061C, strain skt5, stronger effect = lower value 1.01 | locus YBR009C, strain hhf1, stronger effect = lower value 1 | locus YBR021W, strain FUR4, stronger effect = lower value 1 | locus YBR023C, strain chs3, stronger effect = lower value 1.01 | locus YBR171W, strain sec66, stronger effect = lower value 1.01 | locus YBR229C, strain ROT2, stronger effect = lower value 1.01 | locus YBR231C, strain swc5, stronger effect = lower value 1.01 | locus YBR279W, strain paf1, stronger effect = lower value 1.01 | locus YCL011C, strain gbp2, stronger effect = lower value 1.02 | locus YCL016C, strain dcc1, stronger effect = lower value 1.01 | locus YCL029C, strain bik1, stronger effect = lower value 0.995 | locus YCL061C, strain MRC1, stronger effect = lower value 1 | locus YCL069W, strain vba3, stronger effect = lower value 1.01 | locus YCR088W, strain abp1, stronger effect = lower value 1 | locus YDL005C, strain med2, stronger effect = lower value 0.996 | locus YDL035C, strain GPR1, stronger effect = lower value 1.03 | locus YDL040C, strain nat1, stronger effect = lower value 0.991 | locus YDL074C, strain BRE1, stronger effect = lower value 1.02 | locus YDL101C, strain DUN1, stronger effect = lower value 1.01 | locus YDL185W, strain tfp1, stronger effect = lower value 0.995 | locus YDL192W, strain arf1, stronger effect = lower value 1 | locus YDR001C, strain nth1, stronger effect = lower value 1.01 | locus YDR069C, strain doa4, stronger effect = lower value 1.02 | locus YDR101C, strain arx1, stronger effect = lower value 0.993 | locus YDR137W, strain rgp1, stronger effect = lower value 1.04 | locus YDR150W, strain NUM1, stronger effect = lower value 1.01 | locus YDR159W, strain sac3, stronger effect = lower value 1.01 | locus YDR162C, strain NBP2, stronger effect = lower value 1.03 | locus YDR195W, strain ref2 0.972 | locus YDR297W, strain sur2, stronger effect = lower value 1.01 | locus YDR318W, strain mcm21, stronger effect = lower value 0.996 | locus YDR334W, strain swr1, stronger effect = lower value 1.01 | locus YDR335W, strain msn5, stronger effect = lower value 1.01 | locus YDR388W, stronger effect = lower value 0.967 | locus YDR392W, strain spt3, stronger effect = lower value 1.01 | locus YDR502C, strain sam2, stronger effect = lower value 0.991 | locus YEL003W, strain gim4, stronger effect = lower value 1.03 | locus YEL037C, strain rad23, stronger effect = lower value 1.01 | locus YEL061C, strain CIN8 (second series), stronger effect = lower value 1.02 | locus YEL061C, strain CIN8, stronger effect = lower value 1 | locus YER015W, strain faa2, stronger effect = lower value 1 | locus YER016W, strain bim1, stronger effect = lower value 1 | locus YER110C, stronger effect = lower value 0.984 | locus YER111C, strain swi4, stronger effect = lower value 1.01 | locus YER155C, strain BEM2 (second series), stronger effect = lower value 1.02 | locus YER155C, strain BEM2, stronger effect = lower value 1 | locus YER167W, strain BCK2, stronger effect = lower value 1 | locus YFR010W, strain ubp6, stronger effect = lower value 1.01 | locus YGL078C, strain dbp3, stronger effect = lower value 0.996 | locus YGL086W, strain mad1, stronger effect = lower value 1.01 | locus YGL167C, strain pmr1, stronger effect = lower value 1 | locus YGL173C, strain kem1, stronger effect = lower value 1.01 | locus YGL227W, strain vid30, stronger effect = lower value 0.998 | locus YGL240W, strain doc1, stronger effect = lower value 1.01 | locus YGL248W, strain PDE1, stronger effect = lower value 1 | locus YGL253W, strain hxk2, stronger effect = lower value 1.01 | locus YGR135W, strain pre9, stronger effect = lower value 0.997 | locus YGR252W, strain gcn5, stronger effect = lower value 1 | locus YHR013C, strain ard1, stronger effect = lower value 1.02 | locus YHR027C, strain rpn1, stronger effect = lower value 0.993 | locus YHR030C, strain SLT2, stronger effect = lower value 0.98 | locus YHR079C, strain IRE1 (second series), stronger effect = lower value 0.996 | locus YHR079C, strain IRE1, stronger effect = lower value 0.956 | locus YHR094C, strain hxt1, stronger effect = lower value 0.981 | locus YHR129C, strain ARP1, stronger effect = lower value 1 | locus YHR142W, strain chs7, stronger effect = lower value 1.02 | locus YHR200W, strain rpn10, stronger effect = lower value 0.988 | locus YIL066C, strain RNR3, stronger effect = lower value 1 | locus YIL073C, strain SPO22, stronger effect = lower value 1.05 | locus YIL125W, strain kgd1, stronger effect = lower value 0.994 | locus YIR030C, strain dcg1, stronger effect = lower value 0.993 | locus YJL092W, strain hpr5, stronger effect = lower value 1.01 | locus YJL095W, strain BCK1 (second series), stronger effect = lower value 1 | locus YJL095W, strain BCK1, stronger effect = lower value 1.02 and 0.973 | locus YJL115W, strain asf1, stronger effect = lower value 1.02 | locus YJL129C, strain trk1, stronger effect = lower value 0.998 | locus YJL134W, strain LCB3, stronger effect = lower value 1 | locus YJL154C, strain vps35, stronger effect = lower value 1 | locus YJL164C, strain tpk1, stronger effect = lower value 1.01 | locus YJL166W, strain qcr8, stronger effect = lower value 1.02 | locus YJL168C, strain set2, stronger effect = lower value 0.994 | locus YJL187C, strain SWE1 (second series), stronger effect = lower value 1.01 | locus YJL187C, strain SWE1, stronger effect = lower value 1.03
